From PubChem BioAssay (NCI)
About 79,000 compounds went through this panel and 15% of them were active in at least one assay; those are over-represented in the sample as a whole. The source made the active and inactive calls. No stated cut-off is given here; in the data, active means growth inhibition above about 70%; inactive means the rest. Where a SMILES comes first, the peptide text is derived from it. The star is where a group is joined. Cbz = O=C(OCc1ccccc1)*

Key:
[1] = NCI Yeast Anticancer Drug Screen. Data for the mec2-1 strain (AID 157); conditions: S. cerevisiae mec2-1 strain, at 50.0 µM, stronger effect = higher value
Method in brief: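 Yeast mec2-1 mutant treated with compound. Readout: growth inhibition vs vehicle controls.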

[2] = NCI Yeast Anticancer Drug Screen. Data for the sgs1 mgt1 strain (AID 161);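 further: 0% = growth of cultures given vehicle only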; conditions: S. cerevisiae sgs1 mgt1 strain, at 50.0 µM, stronger effect = higher value
Method in brief: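 Genetically altered yeast, compound exposure, growth inhibition relative to vehicle.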

[3] = NCI Yeast Anticancer Drug Screen. Data for the cln2 rad14 strain (AID 165);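 further: 0% = growth equal to vehicle treated cultures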; conditions: S. cerevisiae cln2 rad14 strain, at 50.0 µM, stronger effect = higher value
Method in brief: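 cln2 rad14 yeast strain; compound exposure; growth inhibition read vs vehicle controls.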

[4] = NCI Yeast Anticancer Drug Screen. Data for the bub3 strain (AID 167); conditions: S. cerevisiae bub3 mutant strain, at 50.0 µM, stronger effect = higher value
Method in brief: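 Part of a panel of yeast mutants defective in DNA damage repair or cell cycle regulation. Each strain is grown with compound, and inhibition is calculated relative to solvent-treated cultures.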

[5] = NCI Yeast Anticancer Drug Screen. Data for the mlh1 rad18 strain (AID 175); conditions: S. cerevisiae mlh1 rad18 strain growth inhibition; at 50.0 µM; stronger effect = higher value
Method in brief: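 Yeast w/ defined DNA-repair lesions; compound exposure; growth vs vehicle controls → % inhibition.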

Measured: growth inhibition

O=C(O)Cn1c[n+](NC(=O)Cc2ccccc2)cn1
inactive: [1] -25.4% | [2] -25% | [3] -41.8% | [4] -34.5% | [5] -10.8%

CC(=O)Oc1cc(C)ccc1C
inactive: [1] -0.5% | [2] -18.2% | [3] -55.5% | [4] -21.8% | [5] -0.35%

CCOC(=O)c1c2c(nc3c1CCCC3)CCCC2
inactive: [1] 3.45% | [2] -1.6% | [3] -1.05% | [4] 7.4% | [5] -24.9%

CC(=O)NC(CCCN)C(=O)NCc1ccccc1 (centres undefined)
inactive: [1] -19.2% | [2] -20.3% | [3] 17.5% | [4] -3.45% | [5] -22.6%

Cc1c(COC(=O)NC(C)C)c(COC(=O)NC(C)C)c2n1CCS2(=O)=O
inactive: [1] -20.8% | [2] 4.75% | [3] -32.7% | [4] 0.5% | [5] -21.6%

Clc1ccc(-c2nc3ccccc3cc2N2CCOCC2)cc1
active: [5] 82.5%
inactive: [1] 52% | [2] 47.9% | [3] 49.7% | [4] 39.5%

O=C(NCCN1CCCCC1)C(O)(C1CCCCC1)C1CCCCC1
inactive: [1] 7.65% | [2] 12.2% | [3] 19.2% | [4] 9.75% | [5] 3.9%

COc1ccccc1Br
inactive: [1] 0.85% | [2] -2% | [3] -15.3% | [4] -32.1% | [5] -4%

CCS(=O)(=O)C(S(C)(=O)=O)S(=O)(=O)C(C)C (centres undefined)
inactive: [1] 31.6% | [2] 8.45% | [3] -9.15% | [4] 26.8% | [5] 14%

CCCC(=O)NC(C)(C)C
inactive: [1] -5.3% | [2] -33.9% | [3] 2.9% | [4] 6.2% | [5] -21%

CC(NC(=O)C(NC(=O)OCc1ccccc1)C(C)C)C(=O)NCC(=O)O (stereo not drawn) (Cbz-Val-Ala-Gly-OH; configuration not given here)
inactive: [1] -23.2% | [2] -9.9% | [3] 19.8% | [4] 7.1%

O=S(=O)(N/N=C/c1c(Cl)cccc1Cl)c1ccccc1
inactive: [1] 12.1% | [2] 11.9% | [3] -9.35% | [4] 9.65% | [5] 31.5%

C[n+]1ccccc1C(O)C(O)c1cccc[n+]1C (centres undefined)
inactive: [1] 1.65% | [2] 8.85% | [3] 23.4% | [4] -8.45% | [5] 9.6%

O=[N+]([O-])c1ccc(/C(CBr)=N/N2CCCCC2)cc1
inactive: [1] -24.9% | [2] -4.6% | [3] 3.55% | [4] -9.65% | [5] -13.6%

CCCCCCCCSc1nc2ccc(N=Cc3ccccc3O)cc2s1
inactive: [1] 31.7% | [3] 53.6% | [4] 21.7% | [5] 36.1%
active: [2] 73.3%

CCC(CC)COC(=O)c1ccccc1C
inactive: [1] -0.15% | [2] -0.85% | [3] -27.1% | [4] 15.4% | [5] 0.6%

S=C1NCCOc2ccccc21
inactive: [1] -13.1% | [2] -2.5% | [3] -8.05% | [4] -10.9% | [5] -4.55%

Cc1ccc(NC(=O)C(=O)Cc2cc[n+]([O-])cc2)cc1
inactive: [1] -1.5% | [2] 11.9% | [3] 7.6% | [4] 3.55% | [5] 4.05%

COc1ccc2ccc3ccc(OC)nc3c2n1
inactive: [1] 40.2% | [2] 36.1% | [3] -7.05% | [4] 30.2% | [5] 16.1%

Cn1c(=O)cc(CCl)c2ccccc21
inactive: [1] 26.6% | [2] 44% | [3] 28.4% | [4] 31.7% | [5] 52%

COc1cc(C=O)c(-c2c(C=O)ccc3c2OCO3)c(OC)c1OC
inactive: [1] -1.9% | [2] 30.2% | [3] 18.1% | [4] 26% | [5] -1.5%

CC1CC(NC(=O)/C=C/C(=O)O)CC(C)(C)C1 (centres undefined)
inactive: [1] 1.05% | [2] 9% | [3] -2.95% | [4] 33.9% | [5] -0.2%

C=C1CCCC2OC(OC)CCC12 (centres undefined)
inactive: [1] -10.8% | [2] -6.5% | [3] 0.75% | [4] -21.9% | [5] -10.6%

COc1ccc(OC)c(/C=C2/C(=O)N(c3ccccc3)N=C2C)c1
inactive: [1] -1.25% | [2] 5.6% | [3] -1.85% | [4] 15.5% | [5] 4.75%

CC1=C(C(=O)CC(=O)Nc2ccc(Cl)c(Cl)c2)Sc2ccccc2N1
inactive: [1] 21.9% | [2] -4.3% | [3] 13.7% | [4] 0.25% | [5] 20.9%

CC1=CCC(CC=O)C1(C)C (centres undefined)
inactive: [1] -1.95% | [2] -6.3% | [3] -43.4% | [4] -6.65% | [5] -3.45%

CCC(c1ccc(OC)cc1)C(C(C)=O)c1ccc(OC)cc1 (centres undefined)
inactive: [1] -13% | [2] -4.1% | [3] -22.9% | [4] 25.6% | [5] -5.85%

CCOC(=O)C(Cc1ccc(O)cc1)NC(=O)C(CSC(c1ccccc1)(c1ccccc1)c1ccccc1)NC(c1ccccc1)(c1ccccc1)c1ccccc1 (centres undefined)
inactive: [1] 0.8% | [2] -14.8% | [3] -1.65% | [4] -5.05% | [5] 9.55%

CN(C)c1c([N+](=O)[O-])cc2[nH]cnc2c1[N+](=O)[O-]
inactive: [1] 12.2% | [2] 13.3% | [3] -2.9% | [4] 19.4% | [5] 13.7%
